Screen size: about 220,000 compounds; about 2,000 (0.91%) were called active. About 2% were inconclusive and are not listed. The list is a sample of the results. Results with a measured potency or affinity are listed apart. Unmarked numbers belong to inactive results. Cut-off read from the data, not from the text of the source: inconclusive = inhibition above about 80% without an active follow-up result; inactive = below that; test concentration not stated here.
Assay: M. tuberculosis H37Rv growth inhibitors, H37Rv strain (AID 1626);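 note: bacteria incubated seven days before Alamar blue readout; 0% = bacteria only wells and 100% = bacteria with antibiotic wells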
Conditions: active compounds read high, concentration not given here

Row | Structure (SMILES) | inhibition [%]
1 | O=C(C(=O)N1CCc2ccccc2C1)c1cn(CC(=O)N2CCOCC2)c2ccccc12 | -0.84
2 | CCOC(=O)/C=C(\C)N1N=C(c2ccccc2)CC1c1ccccc1 (centres undefined) | 33.1
3 | C=CCOc1ccccc1CNCCc1ccc(S(N)(=O)=O)cc1 | 0.31
4 | CCOC(=O)c1cccc(NC(=S)NCc2ccc(C)cc2)c1 | 2.33
5 | COCCNC(=O)c1cccc(C)c1[N+](=O)[O-] | 3.44
6 | CC1CC1C(=O)OCC(=O)Nc1cccc(S(=O)(=O)NC2=NCCCCC2)c1 (centres undefined) | -7.4
7 | COc1ccc(CCNC(=O)C2CC3Cn4c(nc5ccccc54)C3N2Cc2ccccc2)cc1 (centres undefined) | -0.23
8 | Cc1ccc(S(=O)(=O)CCC(=O)OCC(=O)N2CC(=O)Nc3ccccc32)cc1 | -1.54
9 | COc1ccc(-n2c(SCC(=O)Nc3cc(C(=O)O)ccc3C)nc3ccccc3c2=O)cc1Cl | -8.45
10 | CN1/C(=C\C(=O)c2cccnc2)C(C)(C)c2ccccc21 | -3.35
11 | CN1/C(=C\C(=O)c2cncc(Br)c2)C(C)(C)c2ccccc21 | 25.1
12 | Cc1ccc2cc3cc(C(=O)N4CCC5(CC4)OCCO5)oc3nc2c1 | -1.4
13 | COc1ccc2nc3oc(C(=O)N4CCC5(CC4)OCCO5)cc3cc2c1 | 5.85
14 | CCN(C(=O)CSc1cc(C)c2cccc(C)c2n1)C1CCS(=O)(=O)C1 (centres undefined) | 1.8
15 | O=C(CCC1CCCN(C(=O)CC2=CCCCC2)C1)N1CCN(c2ccccn2)CC1 (centres undefined) | 8.51
16 | CCSc1nnc([C@H](Cc2ccccc2)NC(=O)OC(C)(C)C)o1 | 14.6
17 | O=C(NCCC1=CCCCC1)NC1CCCCC1 | -1.65
18 | NS(=O)(=O)c1ccc(CCNC(=O)NC23CC4CC(CC(C4)C2)C3)cc1 | 3.03
19 | O=C(NCCCO)NC12CC3CC(CC(C3)C1)C2 | 1.78
20 | COc1ccc(CCNC(=O)NC23CC4CC(CC(C4)C2)C3)cc1OC | -2.6
21 | CCOC(=O)c1cc(-c2ccccc2)nn1-c1ccccn1 | -4.13
22 | C#CCOCCOCCOCCNc1nc(N2CCOCC2)nc(N2CCN(C(=O)Cn3cc(CCCN=C(N)N)nn3)CC2)n1 | -13.8
23 | CCN(CC)C(=O)c1cc2c(=O)c3cc(F)ccc3oc2nc1C | 1.36
24 | Cc1ccc(Nc2nc3ccccc3n3nnnc23)cc1 | -0.03
25 | O=C(CCO)c1ccc(O)cc1 | 12.1

Row | Structure (SMILES) | inhibition [%]
26 | CCCCC(=O)c1ccc(O)cc1O | 77
27 | CCCCCCCC(=O)N/N=C(\C)c1ccc(O)cc1O | 11.6
28 | CCC(=O)c1ccc(O)cc1 | 14.2
29 | O=C(NCc1ccc(Cl)cc1)c1noc2c1CCCCC2 | 4.19
30 | COc1ccc(NC2=CC(=O)CC(c3ccccc3)C2)cc1 (centres undefined) | -3.06
31 | O=C(O)CC(CC(=O)Nc1ccc(F)c(Cl)c1)c1ccc(Cl)cc1Cl (centres undefined) | -8.97
32 | NNC(=O)C(Cc1ccccc1)NC(=O)OCc1ccccc1 (centres undefined) | 3.92
33 | O=C(Nc1ccc(Cl)c(Cl)c1)c1ccc(Cl)c(Cl)c1 | 2.4
34 | Clc1ccc(C2=NCCN2)cc1 | 4.97
35 | CCCN1C(=O)c2cc(C(=O)NCc3cccs3)ccc2C1O (centres undefined) | -13.3
36 | O=C(Nc1ccc(F)c(Cl)c1)C1CC(=O)n2c(nc3ccccc32)N1 (centres undefined) | -5.64
37 | Cc1ccc(/C=N/N2CCN(c3ccccc3)CC2)cc1 | -2.14
38 | O=c1c(O)c(-c2cccs2)oc2ccccc12 | -4
39 | O=c1cc(-c2cccs2)oc2ccc(Cl)cc12 | -2.31
40 | Cc1cc(C(=O)NNS(=O)(=O)c2cccc(Cl)c2)nn1C(C)(C)C | 2.6
41 | CC(C)(C)NC(=O)Cn1c(Cl)nc2ccccc21 | -2.82
42 | Nc1nc(-c2ccc3ccccc3c2)cs1 | 67.7
43 | Nc1nc(-c2ccccc2)cs1 | 56.7
44 | Nc1nc(-c2ccc(-c3ccccc3)cc2)cs1 | -0.75
45 | CC(=O)Nc1cccc(-c2csc(N)n2)c1 | 1.85
46 | Fc1cccc(-c2csc(-c3ccno3)n2)c1 | 0.3
47 | Cc1ccc(OCc2csc(N)n2)cc1 | 2.65
48 | COc1ccc(-c2csc(N)n2)cc1 | 84.2
49 | COc1ccc(OCc2csc(N)n2)cc1 | -2.49
50 | CCCCOc1ccc(NC(=O)C(=O)NCCC2=CCCCC2)cc1 | -6

Row | Structure (SMILES) | inhibition [%]
51 | Cc1ccc(NC2=NC3(CCCC3)N=C(N)N2)c(C)c1 | -0.52
52 | CCC1CCCCN1C(=O)CSc1nnc(CNC(=O)COc2ccc(Cl)cc2)o1 (centres undefined) | 0.62
53 | CC(=O)Nc1ccc(C(=O)NCC(=O)OCc2ccccc2F)cc1 | 8.24
54 | C=CCNC(=O)c1sc(-c2ccccc2)nc1C | -4.4
55 | COCCn1c(SCC(=O)N2CCN(c3ccccc3)CC2)nc2c(c1=O)SC(C)C2 (centres undefined) | -6.25
56 | O=C(COC(=O)c1cccs1)NCC1CCCO1 (centres undefined) | -10.3
57 | COC(=O)Nc1ccc(S(=O)(=O)NCc2ccccn2)cc1 | 4.77
58 | Cc1ccc2c(c1)C1CN(C)CCC1N2C(=O)c1cccc(S(=O)(=O)N(C)C)c1 (centres undefined) | 1.67
59 | COCCOc1ccc(C(F)(F)F)cc1Nc1nc2ccccc2o1 | 11.7
60 | COc1cc(/C=N/OCC(=O)Nc2cc(C)on2)ccc1OCc1ccccc1 | 6.49
61 | CC1CCCN(c2c([N+](=O)[O-])cc(C(=O)O)cc2[N+](=O)[O-])C1 (centres undefined) | -5.57
62 | O=[N+]([O-])c1ccc(N2CCCCC2)s1 | 48.3
63 | O=C(Cc1c[nH]c2ccccc12)NCc1ccc2c(c1)OCO2 | 8.71
64 | CCOc1c(OC)ccc2c3c(c(=O)oc12)CCCC3 | 12.9
65 | CCCOc1ccc2c3c(c(=O)oc2c1OCCC)CCCC3 | 30.6
66 | Cc1cc(CNC(=S)Nc2ccc(Br)cc2Cl)nn1C | 9.6
67 | Cc1ccc(N=Cc2c(O)n(-c3ccc(C)cc3)c(=O)[nH]c2=O)cc1 | -7.29
68 | COc1ccc(N=Cc2c(O)n(-c3cccc(C)n3)c(=O)c3ccccc23)cc1 | 16.8
69 | CCN(CC)c1ccc(N=Cc2c(O)n(-c3ccc(OC)cc3)c(=O)[nH]c2=O)cc1 | -3.8
70 | CCOc1ccc(N=Cc2c(O)n(Cc3ccccc3)c(=S)[nH]c2=O)cc1 | 72.9
71 | CCOc1ccc(-n2c(O)c(C=Nc3ccc(N4CCOCC4)cc3)c(=O)[nH]c2=O)cc1 | -4.71
72 | Cc1cccc(-n2c(O)c(C=Nc3ccc(O)cc3)c3ccccc3c2=O)n1 | -0.55
73 | COc1cc(CN=Cc2c(O)n(C(C)(C)C)c(=O)[nH]c2=O)cc(OC)c1 | -1.21
74 | CCOc1ccccc1-n1c(O)c(C=Nc2ccc(N(CC)CC)cc2)c(=O)[nH]c1=O | -4.16
75 | O=C(O)c1ccc(CSc2nc3ccc(N4C(=O)C5C6C=CC(C6)C5C4=O)cc3s2)cc1 (centres undefined) | -3.36

Row | Structure (SMILES) | inhibition [%]
76 | CN=C1SC(CC(=O)Nc2ccccc2F)C(=O)N1C (centres undefined) | -3.74
77 | COc1cccc(NC(=S)NNC(=O)c2ccccc2OC(F)F)c1 | -13.3
78 | COc1ccc(C)cc1N(C(=O)CNC(=O)c1ccco1)C(C(=O)NC1CCCC1)c1cccnc1 (centres undefined) | -8.51
79 | COc1cccc(-c2nn(-c3ccccc3)cc2CN(C)Cc2ccon2)c1 | -3.56
80 | CN(C)S(=O)(=O)c1ccc2oc(SCC(N)=O)nc2c1 | -16.7
81 | CC1=NN(C(=O)COc2ccccc2)C(O)(c2cccnc2)C1 (centres undefined) | -1.6
82 | COc1ccc(CCN(C)CC(O)c2ccccc2)cc1OC (centres undefined) | 1.49
83 | CCOc1ccc(-n2c(O)c(C=Nc3ccc(N(CC)CC)cc3)c(=O)[nH]c2=O)cc1 | -0.69
84 | CCOc1ccc(-n2c(O)c(C=Nc3ccc(NC(C)=O)cc3)c(=O)[nH]c2=O)cc1 | 4.04
85 | CC1CCCN(c2nc3c(c(=O)[nH]c(=O)n3C)n2CCSc2ncccn2)C1 (centres undefined) | 2.85
86 | COC(=O)C1C2c3ccccc3OC1(C)N=c1s/c(=C/c3cnn(C)c3)c(=O)n12 (centres undefined) | 58.3
87 | COC(=O)C1C2c3ccccc3OC1(C)N=c1s/c(=C/c3cn(C)nc3C)c(=O)n12 (centres undefined) | -3.65
88 | Cc1c(C)[n+](=O)c2c(n1[O-])C(Br)CCC2Br (centres undefined) | 0.09
89 | COC(=O)c1cccc(NC(N)=S)c1 | 2.04
90 | NC(=O)Oc1cccc(OC(N)=O)c1 | -7.05
91 | C#CCOc1ccc(Br)cc1/C=N/O | 7.55
92 | O=C(NCc1cccs1)c1cc(-c2ccncc2)nc2ccc(Br)cc12 | 71.8
93 | Cc1cc(N)n2ncc(-c3cccc(Br)c3)c2n1 | 22.8
94 | O=C(O)CSC1c2ccccc2C(=O)N1c1ccccc1 (centres undefined) | -1.63
95 | CC(C)CNC(=O)Cn1c(=O)c2c(ncn2CC(C)C)n(Cc2ccccc2)c1=O | 7.42
96 | Cc1ccc(NC(=S)NNC(=O)c2ccco2)cc1 | 7.01
97 | O=C(Nc1ncc(Cc2ccccc2Cl)s1)c1ccc(-c2cccc([N+](=O)[O-])c2)o1 | -0.67
98 | O=C(Nc1ncc(Cc2cccc([N+](=O)[O-])c2)s1)c1ccco1 | 1.37
99 | COC(=O)c1ccc(OCC(O)CN2C(=O)NC(C)(C)C2=O)cc1 (centres undefined) | -2.31
